{"source": "PubChem BioAssay", "key": {"[1]": {"experiment": "growth inhibition of DIPG glioma cells, dose response, cell-based, SU-DIPG-XVII, MIPE5.0, CellTiter-Glo, qHTS (AID 1347060; cut-off not given, nearly all actives have AC50 up to about 26 µM;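 also: cells exposed to compound for 48 hours before viability readout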)", "conditions": "SU-DIPG-XVII viability, CellTiter-Glo ATP luminescence"}, "[2]": {"experiment": "growth inhibition of DIPG glioma cells, dose response, cell-based, SU-DIPG-XIII, MIPE5.0, CellTiter-Glo, qHTS (AID 1347064; cut-off not given, nearly all actives have AC50 up to about 23 µM;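 also: cells exposed to compound for 48 hours before the viability read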)", "conditions": "SU-DIPG-XIII viability, CellTiter-Glo ATP luminescence"}, "[3]": {"experiment": "viability loss in pontine glioma line – cell-based, SU-DIPG-XXV, MIPE5.0, CellTiter-Glo, qHTS, dose response (AID 1347065; cut-off not given, nearly all actives have AC50 up to about 26 µM;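 also: cells exposed to compound for 48 hours before ATP readout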)", "conditions": "CellTiter-Glo ATP luminescence"}, "[4]": {"experiment": "JHH-DIPG-1 glioma cell viability, MIPE5.0 library, CellTiter-Glo luminescence, qHTS (AID 1347067; cut-off not given, nearly all actives have AC50 up to about 26 µM;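 also: cells exposed to compound for 48 hours before readout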)", "conditions": "JHH-DIPG-1 glioma viability, CellTiter-Glo ATP luminescence"}, "[5]": {"experiment": "SU-DIPG-XXV glioma cell viability, MIPE5.0 library, qHTS (AID 1347068; cut-off not given, nearly all actives have IC50 up to about 30 µM;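 also: cells exposed to compound for 48 hours before viability readout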)"}, "[6]": {"experiment": "LFS_MB_P medulloblastoma growth inhibition, cell-based, chromothripsis tumors, cisplatin or BGB combos (AID 1671449);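 also: cells exposed for 96 hours; 0% = vehicle DMSO and 100% = killing by high DMSO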", "conditions": "LFS_MB_P medulloblastoma cells"}, "[7]": {"experiment": "HDN33 neuroblastoma growth inhibition, cell-based, chromothripsis tumors, cisplatin or BGB combos (AID 1671450);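 also: cells exposed to compound for four days; 0% = vehicle DMSO and 100% = cell killing by high DMSO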", "conditions": "HDN33 neuroblastoma cells, stronger effect = higher value"}, "[8]": {"experiment": "ICB984 medulloblastoma cell growth inhibition, synergistic combos for chromothripsis tumors, cisplatin or BGB combos (AID 1671451; call rule not given here;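 also: cells exposed for 96 hours before readout; 0% = vehicle DMSO and 100% = killing by high DMSO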)", "conditions": "ICB984 medulloblastoma cells, drug combinations, stronger effect = higher value"}, "[9]": {"experiment": "LFS_MB_1R medulloblastoma cell growth inhibition, synergistic combos for chromothripsis tumors, cisplatin or BGB combos (AID 1671452);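 also: cells exposed for 96 hours before readout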", "conditions": "LFS_MB_1R medulloblastoma cells, stronger effect = higher value"}, "[10]": {"experiment": "HTB85 osteosarcoma cell growth inhibition, synergistic combos for chromothripsis tumors, BGB or cisplatin IC20 combos (AID 1671453);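 also: cells exposed for 96 hours before readout; 0% = vehicle DMSO and 100% = high DMSO killing control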", "conditions": "HTB85 osteosarcoma cells, drug combinations, stronger effect = higher value"}, "[11]": {"experiment": "CRL2098 osteosarcoma cell growth inhibition, synergistic combos for chromothripsis tumors, BGB or cisplatin IC20 combos (AID 1671454);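 also: cells exposed for 96 h before readout; 0% = vehicle DMSO and 100% = killing by high DMSO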", "conditions": "CRL2098 osteosarcoma cells, drug combinations, stronger effect = higher value"}, "[12]": {"experiment": "HD-MB03 medulloblastoma cell growth inhibition, synergistic combos for chromothripsis tumors, BGB or cisplatin IC20 combos (AID 1671455; in the data active = inhibition above about 83%;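 also: 0% = vehicle DMSO and 100% = high DMSO as cytotoxic control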)", "conditions": "HD-MB03 medulloblastoma cells, stronger effect = higher value"}, "[13]": {"experiment": "UWB1.289 ovarian carcinoma cell growth inhibition, synergistic combos for chromothripsis tumors, BGB or cisplatin combos (AID 1671456);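 also: cells exposed to compound for four days; 0% = vehicle DMSO and 100% = killing by high DMSO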", "conditions": "UWB1.289 ovarian carcinoma cells, stronger effect = higher value"}, "[14]": {"experiment": "LFS_MB_2R medulloblastoma cell growth inhibition, synergistic combos for chromothripsis tumors, cisplatin combos (AID 1671457);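 also: cells exposed to compound for four days before readout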", "conditions": "LFS_MB_2R medulloblastoma cells, stronger effect = higher value"}, "[15]": {"experiment": "MDA-MB-436 breast carcinoma cell growth inhibition, synergistic combos for chromothripsis tumors, BGB or cisplatin combos (AID 1671458; call rule not given here;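 also: cells exposed for 96 hours; 0% = vehicle DMSO and 100% = killing by high DMSO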)", "conditions": "MDA-MB-436 breast carcinoma growth inhibition, drug combinations, stronger effect = higher value"}, "[16]": {"experiment": "UWB1.289_BRCA1 ovarian cancer growth, cell-based, BGB or cisplatin combinations (AID 1671459)", "conditions": "UWB1.289 BRCA1 ovarian carcinoma, drug combinations, stronger effect = higher value"}, "[17]": {"experiment": "human astrocyte viability loss, single and combined drugs, cytotoxicity control for chromothriptic childhood tumor combination screen, cell-based, BGB or cisplatin IC20 combos (AID 1671460);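 also: cells exposed to compounds for 96 hours before viability readout; 0% = vehicle and 100% = killing control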", "conditions": "Human astrocytes, drug combinations, stronger effect = higher value"}, "[18]": {"experiment": "growth inhibition of BT084 medulloblastoma cells, cell-based, ICGC_MB145, cisplatin and BGB IC40 combos (AID 1671461);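 also: cells exposed to drugs for 96 hours; 0% = vehicle DMSO and 100% = high DMSO full killing control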", "conditions": "drug combinations, stronger effect = higher value"}, "[19]": {"experiment": "growth inhibition of RCMB18 medulloblastoma cells, cell-based, cisplatin and BGB IC40 combos (AID 1671462);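 also: cells exposed to compound for four days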", "conditions": "stronger effect = higher value"}, "[20]": {"experiment": "growth inhibition of CRL1545 osteosarcoma cells, cell-based, cisplatin and BGB IC20 combos (AID 1671464);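 also: cells exposed to compound for 96 hours before readout; 0% = vehicle DMSO and 100% = high DMSO killing control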", "conditions": "stronger effect = higher value"}, "[21]": {"conditions": "measured here: combination with BGB IC40, at 0.05 µM"}, "[22]": {"conditions": "measured here: with BGB IC20 combination, at 0.5 µM"}, "[23]": {"conditions": "measured here: with cisplatin IC20 combination, at 0.5 µM"}, "[24]": {"conditions": "measured here: combination with cisplatin, at 0.5 µM"}, "[25]": {"conditions": "measured here: combination with cisplatin, at 5 µM"}}, "note": "Inconclusive results are not listed. Calls of active or inactive are those of the source. Rule as the data show it, unless noted: active = inhibition above about 80%; inactive = the rest."}
{"smiles": "CN(C)C/C=C/C(=O)Nc1ccc(C(=O)Nc2cccc(Nc3ncc(Cl)c(-c4c[nH]c5ccccc45)n3)c2)cc1", "values": [{"measurement": "AC50", "setting": "[1]", "result": "263 nM (active)"}, {"measurement": "AC50", "setting": "[2]", "result": "209 nM (active)"}, {"measurement": "AC50", "setting": "[3]", "result": "209 nM (active)"}, {"measurement": "AC50", "setting": "[4]", "result": "263 nM (active)"}, {"measurement": "IC50", "setting": "[5]", "result": "295 nM (active)"}, {"measurement": "inhibition", "setting": "[6]; at 0.5 µM, stronger effect = higher value", "result": "-12.9% (inactive)"}, {"measurement": "inhibition", "setting": "[6]; measured here: combination with BGB IC20, at 0.005 µM", "result": -29.1, "unit": "%"}, {"measurement": "inhibition", "setting": "[6]; measured here: combination with BGB IC40, at 0.005 µM", "result": -64.8, "unit": "%"}, {"measurement": "inhibition", "setting": "[6]; [21]", "result": 7.86, "unit": "%"}, {"measurement": "inhibition", "setting": "[6]; measured here: combination with cisplatin, at 0.5 µM, stronger effect = higher value", "result": -42.5, "unit": "%"}, {"measurement": "inhibition", "setting": "[6]; measured here: combination with cisplatin, at 5 µM, stronger effect = higher value", "result": 89.6, "unit": "%"}, {"measurement": "inhibition", "setting": "[7]; BGB combo, at 5 µM", "result": 97.3, "unit": "%"}, {"measurement": "inhibition", "setting": "[7]; at 0.5 µM", "result": "42.9% (inactive)"}, {"measurement": "inhibition", "setting": "[7]; cisplatin combo, at 5 µM", "result": 98.3, "unit": "%"}, {"measurement": "inhibition", "setting": "[7]; [22]", "result": 43.5, "unit": "%"}, {"measurement": "inhibition", "setting": "[7]; [23]", "result": 38.3, "unit": "%"}, {"measurement": "inhibition", "setting": "[7]; single agent, at 5 µM", "result": 98.9, "unit": "%"}, {"measurement": "inhibition", "setting": "[8]; BGB IC20 combo, at 0.005 µM", "result": 97.6, "unit": "%"}, {"measurement": "inhibition", "setting": "[8]; BGB IC40 combo, at 0.005 µM", "result": 98.3, "unit": "%"}, {"measurement": "inhibition", "setting": "[8]; BGB IC40 combo, at 0.05 µM", "result": 102, "unit": "%"}, {"measurement": "inhibition", "setting": "[8]; at 0.5 µM", "result": "-27.1% (inactive)"}, {"measurement": "inhibition", "setting": "[8]; cisplatin combo, at 0.05 µM", "result": 102, "unit": "%"}, {"measurement": "inhibition", "setting": "[8]; cisplatin combo, at 0.5 µM", "result": -38.3, "unit": "%"}, {"measurement": "inhibition", "setting": "[8]; cisplatin combo, at 5 µM", "result": 33.8, "unit": "%"}, {"measurement": "inhibition", "setting": "[8]; measured here: 5 uM single agent, at 5 µM", "result": 11.6, "unit": "%"}, {"measurement": "inhibition", "setting": "[9]; at 0.5 µM", "result": "103% (active)"}, {"measurement": "inhibition", "setting": "[9]; [21]", "result": 23.8, "unit": "%"}, {"measurement": "inhibition", "setting": "[9]; [24]", "result": 101, "unit": "%"}, {"measurement": "inhibition", "setting": "[9]; [25]", "result": 97.5, "unit": "%"}, {"measurement": "inhibition", "setting": "[10]; at 0.5 µM", "result": "91.8% (active)"}, {"measurement": "inhibition", "setting": "[10]; measured here: with BGB IC20, at 0.5 µM", "result": 89.2, "unit": "%"}, {"measurement": "inhibition", "setting": "[10]; measured here: with BGB IC20, at 5 µM", "result": 99.9, "unit": "%"}, {"measurement": "inhibition", "setting": "[10]; measured here: with cisplatin IC20, at 0.5 µM", "result": 92.7, "unit": "%"}, {"measurement": "inhibition", "setting": "[10]; measured here: with cisplatin IC20, at 5 µM", "result": 99.8, "unit": "%"}, {"measurement": "inhibition", "setting": "[10]; single agent, at 5 µM", "result": 100, "unit": "%"}, {"measurement": "inhibition", "setting": "[11]; at 0.5 µM", "result": "41.6% (inactive)"}, {"measurement": "inhibition", "setting": "[11]; measured here: combination with BGB at IC20, at 0.5 µM", "result": 72.6, "unit": "%"}, {"measurement": "inhibition", "setting": "[11]; measured here: combination with cisplatin at IC20, at 0.5 µM", "result": 29.6, "unit": "%"}, {"measurement": "inhibition", "setting": "[12]; at 0.5 µM", "result": "64.6% (inactive)"}, {"measurement": "inhibition", "setting": "[12]; measured here: combo with BGB at IC20, at 0.5 µM", "result": 57.2, "unit": "%"}, {"measurement": "inhibition", "setting": "[12]; measured here: combo with cisplatin at IC20, at 0.5 µM", "result": 71.3, "unit": "%"}, {"measurement": "inhibition", "setting": "[13]; at 0.5 µM", "result": "74.6% (inactive)"}, {"measurement": "inhibition", "setting": "[13]; measured here: inhibition with BGB combination, at 0.05 µM", "result": 9.81, "unit": "%"}, {"measurement": "inhibition", "setting": "[13]; measured here: inhibition with cisplatin combination, at 0.05 µM", "result": 0.164, "unit": "%"}, {"measurement": "inhibition", "setting": "[14]; at 0.5 µM", "result": "75.5% (inactive)"}, {"measurement": "inhibition", "setting": "[14]; [24]", "result": 68.1, "unit": "%"}, {"measurement": "inhibition", "setting": "[14]; [25]", "result": 91.1, "unit": "%"}, {"measurement": "inhibition", "setting": "[15]; at 0.5 µM", "result": "57.8% (inactive)"}, {"measurement": "inhibition", "setting": "[15]; measured here: BGB combination, at 0.5 µM", "result": 51.4, "unit": "%"}, {"measurement": "inhibition", "setting": "[15]; measured here: BGB combination, at 5 µM", "result": 40.9, "unit": "%"}, {"measurement": "inhibition", "setting": "[15]; measured here: cisplatin combination, at 0.5 µM", "result": 50.4, "unit": "%"}, {"measurement": "inhibition", "setting": "[15]; measured here: cisplatin combination, at 5 µM", "result": 69.8, "unit": "%"}, {"measurement": "inhibition", "setting": "[16]; BGB combination, concentration series, at 5 µM", "result": 79.9, "unit": "%"}, {"measurement": "inhibition", "setting": "[16]; at 0.5 µM", "result": "84.7% (active)"}, {"measurement": "inhibition", "setting": "[16]; cisplatin combination, concentration series, at 5 µM", "result": 86.1, "unit": "%"}, {"measurement": "inhibition", "setting": "[17]; at 0.5 µM", "result": "87.2% (active)"}, {"measurement": "inhibition", "setting": "[17]; measured here: combo with BGB IC20, at 0.5 µM", "result": 86.5, "unit": "%"}, {"measurement": "inhibition", "setting": "[17]; measured here: combo with cisplatin IC20, at 0.5 µM", "result": 83.8, "unit": "%"}, {"measurement": "inhibition", "setting": "[18]; at 0.5 µM", "result": "32.3% (inactive)"}, {"measurement": "inhibition", "setting": "[18]; cisplatin combination, at 0.5 µM", "result": 10, "unit": "%"}, {"measurement": "inhibition", "setting": "[18]; cisplatin combination, at 5 µM", "result": 35.4, "unit": "%"}, {"measurement": "inhibition", "setting": "[18]; measured here: BGB IC40 combination 0.05 uM, at 0.05 µM", "result": 15.5, "unit": "%"}, {"measurement": "inhibition", "setting": "[18]; single agent, at 5 µM", "result": 89, "unit": "%"}, {"measurement": "inhibition", "setting": "[19]; at 0.5 µM", "result": "66.8% (inactive)"}, {"measurement": "inhibition", "setting": "[19]; cisplatin combo, at 5 µM", "result": 71.7, "unit": "%"}, {"measurement": "inhibition", "setting": "[19]; measured here: BGB IC40 combination, at 0.05 µM", "result": 52.8, "unit": "%"}, {"measurement": "inhibition", "setting": "[19]; [24]", "result": 69.4, "unit": "%"}, {"measurement": "inhibition", "setting": "[19]; single agent, at 5 µM", "result": 89.7, "unit": "%"}, {"measurement": "inhibition", "setting": "[20]; at 0.5 µM", "result": "80.7% (active)"}, {"measurement": "inhibition", "setting": "[20]; [22]", "result": 72.6, "unit": "%"}, {"measurement": "inhibition", "setting": "[20]; [23]", "result": 84.4, "unit": "%"}, {"measurement": "inhibition", "setting": "[20]; single agent, at 0.05 µM", "result": -55.9, "unit": "%"}, {"measurement": "inhibition", "setting": "[20]; single agent, at 5 µM", "result": 99.8, "unit": "%"}]}
